Growth data for 40 molecules are collected here from PubChem BioAssay (NCI).

Structures are written as SMILES. This is part of a sample that, as a whole, favours compounds with a hit. Of some 83,000 tested, about 20% had one in any assay.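 Cells were grown in 96-well plates and exposed to the test compound at a single concentration for 48 hours; results are reported as percent growth, with values below 10 considered active.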 Unmarked numbers belong to inactive results. Activity calls are given as the source filed them.

The subject of the test is HL-60(TB) leukemia. The experiment in a line: NCI-60 one-dose screen, 48 h (100 = growth as untreated, 0 = no growth, -100 = all killed). The following applies: 10 µM unless noted.
Consider `CCOC(=O)C1(C(=O)OCC)N=C(c2ccccc2)C=C1c1ccccc1`, for which the growth was 87.2%. With `Cc1ncc(-c2ccoc2)c(NC2CCCCCC2)n1` the figure was 96.1%; with `COc1ccn2c(C(C)=O)cc(C(=O)c3ccc4c(c3)Sc3ccccc3N4)c2c1`, -9.97% (active); with `C[C@H](CCC[C@H](C)OS(=O)(=O)c1ccccc1)OS(=O)(=O)c1ccccc1`, 119%.

For `Cc1cc2cn3c4ccc(O)cc4[nH]c(=O)c3c2cc1C`, the growth is -51.9% (active). With `Cc1cc(N2CCOCC2)nc(N(CCCNc2ccnc3cc(Cl)ccc23)Cc2ccco2)n1` the figure was -26.3% (active); with `Nc1no[n+]([O-])c1-c1nnc2c(n1)-c1ccccc1C2=O`, 13.1%; with `Cc1cc(=O)cc(C)n1-c1ccccc1`, 103%.

In the case of `[O-][n+]1c(Cl)cc(Cl)c2ccccc21`, the growth was 84.9%. As for `CCOC(=O)c1cc2c(n1Cc1cc(OC)c(OC)c(OC)c1)-c1oncc1CCC2`, the growth was -8.69% (active). With `COc1cc(/C=C/c2cc(/C=C/c3ccc(O)c(OC)c3)n(-c3ccc(Cl)cc3)c(=O)n2)ccc1O` the figure was 92.6%. To `NC(N)=NS(=O)(=O)c1ccc(Nc2ccc3nnc(-c4ccncc4)n3n2)cc1` belongs 95%; to `COc1ccc(OC)c(/C=C/c2nnc(Nc3ccccc3)o2)c1`, 75.7%; to `O=C(NCCN1CCOCC1)OCc1ccc2c(Cl)cc(Cl)c(O)c2n1`, 73.1%. With `CCOC(=O)CCN(CCC(=O)OCC)c1ccccc1` the figure was 104%; with `CC1(C)Cc2c(Br)c(Br)c(Br)c(OCC(O)CN3CCOCC3)c2O1` (stereo not given), -34.1% (active); with `Cc1ccc(S(=O)(=O)Oc2ccc3sc4cccc(NCCN(C)C)c4c(=O)c3c2)cc1`, -64% (active). For `CCN(CC)CC#CCOC(=O)[C@]1(C)CCC[C@@]2(C)[C@H]1CC(C=O)=C1C=C(C(C)C)CC[C@@H]12`, the growth is 51.6%. With `CCC#CC[C@H](O)C/C=C1/C(=O)C=C[C@@H]1C/C=C\CCCC(=O)OC` the figure was 2.22% (active); with `OC(CCN1CCCC1)(c1ccccc1)C1CCCCC1` (stereo not given), 119%. For the molecule `CC1CCN(CCOc2ccc(CNc3ccc4nc(CCC5CCCCC5)[nH]c4c3)cc2)CC1`, the growth is 5.83% (active). On to `COc1ccc(C2N(c3cc(OC)c(OC)c(OC)c3)C(=O)C2(F)F)cc1F` (stereo not given), for which the growth was 0.936% (active). With `COc1cc(/C=C/C(=O)c2ccc(Oc3ncnc4ccccc34)cc2)cc(OC)c1OC` the figure was 54.3%; with `COc1ccc(-c2cn(-c3ccc(Cl)cc3)c(=S)[nH]2)cc1OC`, 56.1%; with `COCCn1cc(-c2nc(-c3cc4cccnc4n3C)cs2)c2ccccc21`, 42.2%. For `COc1cc2c(cc1-c1c(C)noc1C)ncc1nc(-c3ccccn3)n([C@H](C)COC(F)F)c12`, the growth was 33.6%. With `Cn1cc(-c2nc(-c3c[nH]c4ncccc34)cs2)c2cc(Cl)ccc21` the figure was 55.8%; with `CS(=O)(=O)Nc1cc(-c2ccc3ncnc(Nc4ccc(F)c(Cl)c4)c3c2)cnc1Cl`, 1.75% (active).

Regarding `COc1cc(C2CC(=O)Nc3c2cnn3Cc2ccco2)cc2c1OCCO2` (stereo not given), the growth was 25.6%. With `COc1ccc(-c2nn3c(-c4cc(F)c(Cl)cc4Cl)nnc3s2)cc1` the figure was -1.09% (active). As for `CC(C)Cc1ccc(C(C)C(=O)NCc2ccc(Cn3c(=O)sn(-c4ccc(Cl)cc4)c3=O)cc2)cc1` (stereo not given), the growth was 95.8%. With `COc1ccc(N=Nc2nccs2)c(O)c1` the figure was -32.2% (active).

Regarding `OC(CNc1ccnc2cc(Cl)ccc12)CNc1ccnc2cc(Cl)ccc12`, the growth was -5.79% (active). With `CCN(CC)c1ccc(/C=C/C2=[N+](C)c3ccccc3C2(C)C)cc1` the figure was 11.3%; with `CCCCCCNC(=O)Oc1ccc(/C(=C(\C)c2ccccc2)c2ccc(OCCCN(C)C)cc2)cc1`, 78%. To `O=C(O)c1cccc(-n2ncc(Cl)c(Cl)c2=O)c1` belongs 107%; to `O=C1Nc2ccccc2C12CC(c1ccc(Cl)cc1)=NN2` (stereo not given), 99.1%. With `COc1cccc(N2CCN(c3ncnc4cc[nH]c34)CC2)c1` the figure was 71.3%. Regarding `COc1cc(C(=O)NNC(=O)c2ccccc2C(=O)O)cc(OC)c1OC`, the growth is 5.84% (active).

In the case of `C#Cc1cccc(NC(=O)Nc2cccc(N=C=S)c2)c1`, the growth is 98.7% [8.25 µM].
